{"source": "PubChem BioAssay (EPA / NIEHS)", "note": "Inconclusive results are not listed. The source made the active and inactive calls. Rule for the calls: active = hit-call score of the fitted dose curve at least 0.9, where 1 is the maximum; inconclusive = response in the unintended direction; inactive = score below 0.9.", "data": [{"system": "not listed separately", "experiment": "ACEA_ER_AUC_viability: ACEA Biosciences xCELLigence Real-Time Cell Analysis on Estrogen Receptor Agonism for Viability (AID 2283782);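 note: hit means loss of impedance signal meaning reduced cell growth or viability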", "method_in_brief": "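Viability endpoint: reduced impedance area under the curve relative to DMSO, recorded by real-time electrode sensing over ~80 h of continuous exposure. Duplicate plates of T47D in hormone-depleted medium; eight concentrations, 1:4 dilutions, 100 uM maximum.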", "values": [{"smiles": "CCCCCOC(=O)COc1cc(N2C(=O)C3=C(CCCC3)C2=O)c(F)cc1Cl", "outcome": "inactive"}, {"smiles": "Cc1nn(C)c(Oc2ccccc2)c1C=NOCc1ccc(C(=O)OC(C)(C)C)cc1", "outcome": "inactive"}, {"smiles": "COC(=O)c1ccc(I)cc1S(=O)(=O)NC(=O)Nc1nc(C)nc(OC)n1", "outcome": "inactive"}, {"smiles": "N#CSCSc1nc2ccccc2s1", "AC50": "10.9 µM (active)"}, {"smiles": "S=C(S)NCCNC(=S)S.[Mn+2].[S-]C([S-])=NCCN=C([S-])[S-].[Zn+2]", "outcome": "inactive"}, {"smiles": "CCSC(=O)N(CC(C)C)CC(C)C", "outcome": "inactive"}, {"smiles": "CCCOC(=O)c1ccc(C(=O)OCCC)nc1", "outcome": "inactive"}]}, {"system": "not listed separately", "experiment": "STM_H9_NormalizedViability: Cytotoxicity Assessment at 120 hours in the Stemina devTOX quickPredict H9 human embryonic stem cell (hESC)-based Assay (AID 2283784)", "method_in_brief": "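Here, H9 cells received test compound with daily medium renewal. Each plate included methotrexate references (1uM, 5 nM), 0.1% DMSO and media blanks; CellTiter-Fluor RFU was normalized to DMSO.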", "values": [{"smiles": "CC(C)(C)[C@@H](O)[C@@H](Cc1ccc(Cl)cc1)n1cncn1", "outcome": "inactive"}, {"smiles": "CCNc1nc(N)nc(Cl)n1", "outcome": "inactive"}, {"smiles": "CCOC(=O)C(C)Oc1ccc(Oc2cnc3cc(Cl)ccc3n2)cc1", "note": "(centres undefined)", "outcome": "inactive"}, {"smiles": "CCCCCOC(=O)COc1cc(N2C(=O)C3=C(CCCC3)C2=O)c(F)cc1Cl", "outcome": "inactive"}, {"smiles": "OB(O)O", "outcome": "inactive"}, {"smiles": "COC(=O)c1ccccc1C(=O)O", "outcome": "inactive"}, {"smiles": "S=C([S-])NCCNC(=S)[S-].[Mn+2]", "outcome": "inactive"}, {"smiles": "Cc1nn(C)c(Oc2ccccc2)c1C=NOCc1ccc(C(=O)OC(C)(C)C)cc1", "AC50": "0.0346 µM (active)"}, {"smiles": "COC(=O)c1ccc(I)cc1S(=O)(=O)NC(=O)Nc1nc(C)nc(OC)n1", "outcome": "inactive"}, {"smiles": "N#CSCSc1nc2ccccc2s1", "AC50": "17.3 µM (active)"}, {"smiles": "CCCCOC(=O)[C@@H](C)Oc1ccc(Oc2ccc(C(F)(F)F)cn2)cc1", "AC50": "73.8 µM (active)"}, {"smiles": "CCCN(CCC)c1c([N+](=O)[O-])cc(C(F)(F)F)c(N)c1[N+](=O)[O-]", "outcome": "inactive"}, {"smiles": "N[C@@H](Cc1cc(I)c(Oc2ccc(O)c(I)c2)c(I)c1)C(=O)O", "outcome": "inactive"}, {"smiles": "CCCCOC(=O)C(C)Oc1ccc(Oc2ccc(C(F)(F)F)cn2)cc1", "note": "(centres undefined)", "outcome": "inactive"}, {"smiles": "S=C(S)NCCNC(=S)S.[Mn+2].[S-]C([S-])=NCCN=C([S-])[S-].[Zn+2]", "outcome": "inactive"}, {"smiles": "CCSC(=O)N(CC(C)C)CC(C)C", "outcome": "inactive"}, {"smiles": "C#CCOC(=O)[C@@H](C)Oc1ccc(Oc2ncc(Cl)cc2F)cc1", "AC50": "76 µM (active)"}, {"smiles": "C[C@]12C[C@H](O)[C@H]3[C@@H](CCC4=CC(=O)CC[C@@]43C)[C@@H]1CC[C@@H]2C(=O)CO", "AC50": "80 µM (active)"}, {"smiles": "CCN(Cc1c(F)cccc1Cl)c1c([N+](=O)[O-])cc(C(F)(F)F)cc1[N+](=O)[O-]", "AC50": "50 µM (active)"}]}, {"target": "AR (gene 367) (UniProt P10275)", "sequence (P10275 whole entry, looked up)": "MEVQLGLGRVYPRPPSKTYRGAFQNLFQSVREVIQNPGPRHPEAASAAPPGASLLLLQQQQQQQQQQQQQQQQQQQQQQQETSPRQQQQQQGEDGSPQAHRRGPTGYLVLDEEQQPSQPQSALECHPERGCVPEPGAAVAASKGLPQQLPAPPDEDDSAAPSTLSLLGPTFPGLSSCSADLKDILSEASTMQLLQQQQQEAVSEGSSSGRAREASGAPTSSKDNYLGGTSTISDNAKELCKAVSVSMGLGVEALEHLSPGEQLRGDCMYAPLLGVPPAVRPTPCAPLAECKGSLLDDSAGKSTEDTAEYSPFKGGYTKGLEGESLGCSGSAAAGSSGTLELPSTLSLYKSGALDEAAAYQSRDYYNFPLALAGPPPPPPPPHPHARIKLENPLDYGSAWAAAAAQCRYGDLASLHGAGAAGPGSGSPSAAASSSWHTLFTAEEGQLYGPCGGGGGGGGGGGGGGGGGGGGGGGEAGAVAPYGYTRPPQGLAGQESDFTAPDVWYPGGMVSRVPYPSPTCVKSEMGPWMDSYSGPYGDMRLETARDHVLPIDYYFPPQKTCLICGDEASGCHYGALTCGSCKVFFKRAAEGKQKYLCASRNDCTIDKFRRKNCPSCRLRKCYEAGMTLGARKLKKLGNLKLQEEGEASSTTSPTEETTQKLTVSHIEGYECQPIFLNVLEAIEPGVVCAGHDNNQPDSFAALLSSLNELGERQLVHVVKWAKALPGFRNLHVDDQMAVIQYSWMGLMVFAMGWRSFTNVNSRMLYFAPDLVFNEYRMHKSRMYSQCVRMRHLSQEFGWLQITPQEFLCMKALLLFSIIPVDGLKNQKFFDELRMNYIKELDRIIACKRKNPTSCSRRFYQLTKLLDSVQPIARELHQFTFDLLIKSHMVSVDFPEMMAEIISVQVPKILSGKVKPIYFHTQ", "experiment": "ACEA_AR_antagonist_80hr: ACEA Biosciences xCELLigence Real-Time Cell Analysis on Androgen Receptor Antagonism for Proliferation (AID 2283787);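 note: 22Rv1 human prostate cancer cells with growth followed by electrical impedance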", "method_in_brief": "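Impedance-based real-time growth of 22Rv1 prostate cells, read 80 h after dosing. Eight concentrations, 1:4 series, top 100 uM final (0.5% DMSO), n = 2; signal decrease scored against DMSO.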", "values": [{"smiles": "O=C(c1ccccc1)C1CCCCC1", "outcome": "inactive"}, {"smiles": "Cc1nn(C)c(Oc2ccccc2)c1C=NOCc1ccc(C(=O)OC(C)(C)C)cc1", "AC50": "12.7 µM (active)"}, {"smiles": "N#CSCSc1nc2ccccc2s1", "AC50": "15.1 µM (active)"}, {"smiles": "CCOC(=O)C(C)Oc1ccc(Oc2nc3ccc(Cl)cc3o2)cc1", "note": "(centres undefined)", "AC50": "42.6 µM (active)"}, {"smiles": "C[C@]12CC[C@@H]3c4ccc(O)cc4C[C@@H](CCCCCCCCCS(=O)CCCC(F)(F)C(F)(F)F)[C@H]3[C@@H]1CC[C@@H]2O", "note": "(some centres undefined)", "AC50": "11.9 µM (active)"}, {"smiles": "CCCN(CCC)C(=O)SCC", "outcome": "inactive"}, {"smiles": "CCSC(=O)N(CC(C)C)CC(C)C", "outcome": "inactive"}, {"smiles": "CCCOC(=O)c1ccc(C(=O)OCCC)nc1", "outcome": "inactive"}]}]}
